# Assay results taken from ChEMBL document CHEMBL4513156, “CO-ADD screening of NCPRI (Romania) compounds”.
# Potency and affinity values are given separately.
# How the values were obtained:
# Staphylococcus aureus = conditions: Concentration 32 ug.mL-1; ASSAY_TEST Inhibition of Bacterial Growth; detection method Absorption (OD600); MEDIA CAMHB; plate type 384well; NBS; CORNING #3640; time 18 hr
# Escherichia coli = conditions: Concentration 32 ug.mL-1; ASSAY_TEST Inhibition of Bacterial Growth; detection method Absorption (OD600); MEDIA CAMHB; plate type 384well; NBS; CORNING #3640; time 18 hr
Structure (SMILES),Inhibition (Staphylococcus aureus) [%],Inhibition (Escherichia coli) [%]
O=C(N/N=C/[C@@H]1C[C@H](CO)[C@@H]2CCC[C@@H]21)c1ccncc1,23.56,14.61
O=C(NNC(=O)[C@@H]1C[C@H](C(=O)O)[C@@H]2CCC[C@@H]21)c1ccncc1,31.35,13.96
CC(C)(C)[Si](C)(C)O[C@H](/C=C/[C@@H]1[C@@H](CC=NNC(=O)c2ccncc2)[C@@H](O)C[C@H]1O[Si](C)(C)C(C)(C)C)CCc1ccccc1,11.86,7.54
O=C(NN=CC[C@@H]1[C@@H](COC2CCCCO2)[C@H](OC2CCCCO2)C[C@@H]1O)c1ccncc1 (stereo partly specified),12.15,6.4
O=C(N/N=C1/C2C[C@H]3C(C2C(=O)O)[C@@H]13)c1ccncc1 (stereo partly specified),16.39,13.83
O=C(N/N=C1/C[C@@H]2[C@H](C1)[C@H](OC(=O)c1ccccc1)C[C@@H]2OC(=O)c1ccccc1)c1ccncc1,26.15,8.09
CC(C)(C)[Si](C)(C)OCC1C2C[C@H]3C1[C@@H]3/C2=N/NC(=O)c1ccncc1 (stereo partly specified),14.57,8.28
O=C(NN=CC[C@@H]1[C@@H](/C=C/[C@@H](O)CCc2ccccc2)[C@H](O)C[C@@H]1O)c1ccncc1,16.65,9.46
O=C(N/N=C/C[C@@H]1[C@@H](/C=N/NC(=O)c2ccncc2)[C@H](O)C[C@@H]1O)c1ccncc1,16.7,6.29
O=C1C[C@H]2[C@H](/C=N/NC(=O)c3ccncc3)[C@H](C[C@@H]2Cl)O1,34.06,18.17
O=C(NNC(=O)[C@@H]1C[C@H](C(=O)O)[C@@H]2CC=C[C@@H]21)c1ccncc1,32.09,14.78
O=C(N/N=C1\C[C@@H]2[C@H](COC(c3ccccc3)(c3ccccc3)c3ccccc3)C[C@H](CO)[C@@H]2C1)c1ccncc1,13.89,6.21
O=C(NN=CC[C@@H]1[C@@H](/C=C/[C@@H](O)CCc2ccccc2)[C@H](OC(=O)c2ccccc2)C[C@@H]1O)c1ccncc1,18.76,8.83
O=C1C[C@@H]2[C@@H](C=NNC(=O)c3ccncc3)[C@@H](C[C@H]2Cl)O1,33.55,18.72
O=C(N/N=C1\CC[C@@H]2[C@H]1[C@H](OC(=O)c1ccccc1)C[C@@H]2OC(=O)c1ccccc1)c1ccncc1,27.83,14.7
O=C(ON/N=C/[C@@H]1[C@@H]2C[C@H](Cl)[C@H]1C[C@H]2O)c1ccncc1,25.17,12.76
O=C(N/N=C/COc1cccc(Cl)c1)c1ccncc1,8.36,6.4
O=C(N/N=C/C[C@@H]1[C@@H](/C=C/[C@@H](O)COc2cccc(Cl)c2)[C@H](O)C[C@@H]1O)c1ccncc1,27.05,14.88
COC(=O)CCCCCC[C@@H]1[C@@H](/C=N/NC(=O)c2ccncc2)[C@H](OC(=O)c2ccccc2)C[C@@H]1O,26.15,14.2
CC(C)(C)[Si](C)(C)OC[C@H]1[C@H](CC=NNC(=O)c2ccncc2)[C@H](O)C[C@@H]1O[Si](C)(C)C(C)(C)C,21.42,11.91
O=C(N/N=C1\C[C@@H]2[C@@H](CO)[C@H]1C[C@H]2Cl)c1ccncc1,26.12,15.81
O=C(N/N=C/C[C@@H]1[C@@H](/C=C/[C@@H](O)COc2ccccc2)[C@H](O)C[C@@H]1O)c1ccncc1,16.08,10.98
NNC(=O)c1ccncc1 [ISONIAZID],27.38,20.51
O=C(N/N=C/CCCO)c1ccncc1,10.52,5.12
O=C(NN=C[C@H]1[C@@H]2CCO[C@@H]2C[C@@H]1O)c1ccncc1,13.82,5.67
O=C(NNC(c1ccccc1)(c1ccccc1)c1ccccc1)c1ccncc1,1.88,5.22
O=C(NNC(=O)c1cccc([N+](=O)[O-])c1C(=O)O)c1ccncc1,23.26,20.08
O=C(NNC(=O)c1ccc([N+](=O)[O-])cc1C(=O)O)c1ccncc1,30.83,15.66
